# Assay results as given in paper PMC4336329 (PLoS ONE, 2015).
# Hit rate of the full screen: of about 310,000 compounds, about 14,000 (4.5%) showed an effect of 50% or more. The effect is printed as a negative number. The entries come from a sample that favours strong results as a whole.
# Target: human ether-à-go-go-related gene (hERG) potassium channel (human, UniProt Q12809)
# Assay: primary screen, population patch clamp on CHO cells stably expressing hERG; higher = less effect of the substance
# 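Also: peak tail current of the secondary pulse compared with the same well before compound.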
# human ether-à-go-go-related gene (hERG) potassium channel, sequence (Q12809 whole entry, looked up): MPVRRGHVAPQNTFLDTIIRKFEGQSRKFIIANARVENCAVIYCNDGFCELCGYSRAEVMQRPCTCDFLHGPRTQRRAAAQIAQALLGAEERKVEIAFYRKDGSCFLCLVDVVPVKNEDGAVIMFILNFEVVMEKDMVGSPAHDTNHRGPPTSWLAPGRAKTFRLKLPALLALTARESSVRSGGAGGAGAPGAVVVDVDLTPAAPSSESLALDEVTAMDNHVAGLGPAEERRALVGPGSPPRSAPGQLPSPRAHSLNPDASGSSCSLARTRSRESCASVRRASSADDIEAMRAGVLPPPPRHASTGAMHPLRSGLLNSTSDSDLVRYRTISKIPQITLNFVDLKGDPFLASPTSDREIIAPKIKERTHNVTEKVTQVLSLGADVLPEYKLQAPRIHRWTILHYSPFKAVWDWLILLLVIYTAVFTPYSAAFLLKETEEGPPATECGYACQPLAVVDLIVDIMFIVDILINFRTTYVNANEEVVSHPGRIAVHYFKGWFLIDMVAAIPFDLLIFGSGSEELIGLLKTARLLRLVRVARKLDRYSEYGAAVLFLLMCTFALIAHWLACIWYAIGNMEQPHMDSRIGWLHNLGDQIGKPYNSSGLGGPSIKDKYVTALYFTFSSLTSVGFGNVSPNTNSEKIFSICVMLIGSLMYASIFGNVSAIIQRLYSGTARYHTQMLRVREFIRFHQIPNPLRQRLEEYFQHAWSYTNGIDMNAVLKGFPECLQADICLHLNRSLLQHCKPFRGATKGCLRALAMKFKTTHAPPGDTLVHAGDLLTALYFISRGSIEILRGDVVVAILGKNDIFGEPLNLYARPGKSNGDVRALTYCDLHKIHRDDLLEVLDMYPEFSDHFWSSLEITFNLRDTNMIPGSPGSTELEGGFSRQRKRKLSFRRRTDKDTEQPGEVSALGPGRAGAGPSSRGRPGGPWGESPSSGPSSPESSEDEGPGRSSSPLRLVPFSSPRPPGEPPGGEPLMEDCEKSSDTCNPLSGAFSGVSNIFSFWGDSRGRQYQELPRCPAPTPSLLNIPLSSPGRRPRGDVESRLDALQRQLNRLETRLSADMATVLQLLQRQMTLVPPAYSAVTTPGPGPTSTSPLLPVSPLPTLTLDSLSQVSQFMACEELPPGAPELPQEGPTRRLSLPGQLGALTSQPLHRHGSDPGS
row,Compound,"hERG current change (%, negative = inhibition) at 10uM [%]"
1,COc1ccccc1NC(=O)CSc1nnc(-c2ccccn2)n1Cc1ccco1,-9.97
2,COc1ccc(C(=O)COC(=O)c2cc(C)no2)c(OC)c1,12
3,Cc1ccc(NC(=O)c2c(-c3ccccc3Cl)noc2C)nc1,1.56
4,O=C(CN1CCOCC1)NN=C(c1ccccc1)c1ccccc1,20.8
5,CCCCOc1ccccc1C(=O)NCCCCCC(=O)O,10.3
6,Cc1c(Cl)cccc1-c1ccc(CNCc2ccccn2)o1.Cl,8.15
7,CN(C)S(=O)(=O)c1ccc(Cl)c(NC(=O)CN2CCc3ccccc3C2)c1,-12.7
8,COc1ccc(NC(=O)C/C(C)=N/NC(=O)CCc2ccccc2)c(OC)c1,4.6
9,COc1ccc(NC(=O)c2ccccn2)cc1OC,3.32
10,OCCC1CN(Cc2ccc(F)cc2)CCN1CCCc1ccccc1 (centres unmarked),-68.2
11,Cc1cc(C)n(-c2nc3ccccc3nc2N2CCN(S(=O)(=O)c3ccc(F)c(C)c3)CC2)n1,9.54
12,Cl.OC(Cc1ccccc1)(c1ccccc1)C1CN2CCC1CC2 (centres unmarked),-49.7
13,COc1ccccc1CNC(=O)C1CCN(C(=O)NC2CCCCC2)CC1,10.6
14,CCc1ccc(-c2cc(C)no2)cc1S(=O)(=O)N1CCOc2ccc(C)cc21,13.1
15,Cc1cc(C)cc(NC(=O)Cn2c(-c3ccccc3Cl)nc3ccccc32)c1,5.5
16,CC(=C1C(=O)c2ccccc2C1=O)N1CCN(c2ccccn2)CC1,-28.3
17,N=c1c(C(=O)NCC2CCCO2)cc2c(=O)n3ccccc3nc2n1Cc1ccccc1Cl (centres unmarked),-67.9
18,CCOc1cc(/C=C(\C#N)C(N)=O)ccc1OCc1c(C)no[n+]1[O-],-0.204
19,CN(C)S(=O)(=O)c1cccc(C(=O)NCC(=O)NC2CCN(Cc3ccccc3)CC2)c1,3.32
20,O=C(NCCCN1CCOCC1)C1CCN(S(=O)(=O)c2cccc(C(F)(F)F)c2)CC1,-9.45
21,Cl.OC(COc1ccc(Br)cc1)CN1CCC(Cc2ccccc2)CC1 (centres unmarked),-85.9
22,CCOC(=O)c1ccc(NC(=S)N(CCCN2CCN(C)CC2)Cc2cccs2)cc1,-65.4
23,C[n+]1ccccc1/C=C1\Sc2ccccc2N1CCO.[I-],-2.79
24,Cc1ccc(S(=O)(=O)N2CCCCC2)cc1NC(=O)Cn1c(=O)cnc2ccccc21,9.61
25,COc1ccc(S(=O)(=O)N(CCN2CCOCC2)Cc2cc(OC)ccc2OC)cc1,-10.7
26,COc1ccccc1C(=O)N(CCN(C)C)c1nc2cc(C)cc(C)c2s1.Cl,-82
